{"source": "PubChem BioAssay AID686979", "about": "(National Center for Advancing Translational Sciences (NCATS), 2013)", "note": "About 50,000 (12%) of roughly 420,000 compounds were called active. Where a call stands in place of a potency, no number is given. Not shown: some 26% with an inconclusive outcome. Many of the other results were omitted from the sample, so actives are more common in it than they were. A number with no mark means an inactive call. Calls come from the whole dose curve; as a rule, active = well fitted inhibition curve with a large enough effect; inconclusive = small, poorly fitted or top-dose-only effect; inactive = flat fitted curve, though single readings scatter. Potency is the fitted concentration of half-maximal effect."}
{"assay": "qHTS for Inhibitors of human tyrosyl-DNA phosphodiesterase 1 (TDP1): qHTS in cells in presence of CPT; note: nearly all actives have a fitted effect of over 55% in size", "conditions": "chicken DT40 Tdp1-/-;hTDP1 cells + 20 nM CPT, ATP luminescence, 48 h; series mostly up to 46.2 µM", "in_short": "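Chicken DT40 Tdp1-/- cells complemented with human TDP1, 400 cells/well, exposed to compounds plus 20 nM camptothecin for at least 48 h at 37 C; viability read as ATP content by CellTiter-Glo luminescence.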"}
{"molecule": "CCOC(=O)C[C@H]1c2ccc(C(F)(F)F)cc2S(=O)(=O)N1c1ccccc1", "Potency": "inactive"}
{"molecule": "Cc1cc(C(=O)COc2ccccc2Cl)c(C)n1C1CC1", "Potency": "13 µM (active)"}
{"molecule": "COc1ccc(N2C(=O)C(O)C2c2ccc(C)cc2)cc1", "note": "(stereo not drawn)", "Potency": "inactive"}
{"molecule": "COC(=O)c1c(NC(=O)CCCC(=O)O)sc2c1CCCCC2", "Potency": "inactive"}
{"molecule": "COc1ccc(C(=O)NCCSc2ccccc2C)cc1", "Potency": "inactive"}
{"molecule": "CCCc1cc(=O)[nH]c(SCC(=O)N2CCN(S(=O)(=O)c3ccc(C)cc3C)CC2)n1", "Potency": "inactive"}
{"molecule": "Cc1cc2ccccn2c1C(=O)c1cccc(S(=O)(=O)N2CCOCC2)c1", "Potency": "14.6 µM (active)"}
{"molecule": "C[C@H](CO)N1C[C@H](C)[C@@H](CN(C)C(=O)Nc2ccc3c(c2)OCO3)Oc2c(cccc2N(C)C)C1=O", "Potency": "inactive"}
{"molecule": "O=S(=O)([N-]c1nc2ccccc2nc1-[n+]1ccc(Cc2ccccc2)cc1)c1ccc(Br)s1", "Potency": "14.6 µM (active)"}
{"molecule": "S=C(NCc1ccco1)Nc1ccc2c(c1)OCCO2", "Potency": "inactive"}
{"molecule": "Cc1ccc(C)c(-n2cc(CN3CCN(C(=O)c4ncn[nH]4)CC3)c(-c3ccccc3)n2)c1", "Potency": "inactive"}
{"molecule": "Cn1c(N)c(C(=O)COC(=O)COc2ccc(Cl)cc2)c(=O)n(C)c1=O", "Potency": "inactive"}
{"molecule": "Cc1ccc(-c2csc(NC(=O)C3=COCCO3)n2)cc1C", "Potency": "13 µM (active)"}
{"molecule": "CC(C)CC(=O)NC(=S)NCc1ccccc1", "Potency": "inactive"}
{"molecule": "OC(COCC1COc2ccccc2O1)CN1CCN(c2ccc(F)cc2)CC1", "note": "(stereo not drawn)", "Potency": "13 µM (active)"}
{"molecule": "Cc1cccc(N2CCN(C(=O)c3ccc4c(c3)CCN4S(=O)(=O)c3ccccc3)CC2)c1C", "Potency": "5.8 µM (active)"}
{"molecule": "CC1Cc2[nH][nH]c(=O)c2C(C2CC2)O1", "note": "(stereo not drawn)", "Potency": "inactive"}
{"molecule": "COc1ccc(S(=O)(=O)N(CC(=O)NCc2ccco2)c2ccc(F)cc2)cc1", "Potency": "inactive"}
{"molecule": "C=C(C)COc1ccc(-c2n[nH]c(C)c2-c2ccccc2)c(O)c1", "Potency": "14.6 µM (active)"}
{"molecule": "CC(C)CN(C(=O)CSc1ncnc2sccc12)C1CCS(=O)(=O)C1", "note": "(stereo not drawn)", "Potency": "inactive"}
{"molecule": "CCN(C(=O)C1CCCN(c2nc(-c3ccc(OC)cc3)no2)C1)c1ccc(OC)cc1", "note": "(stereo not drawn)", "Potency": "16.4 µM (active)"}
{"molecule": "CC(C)c1ccc(OCC(O)Cn2cnc3ccccc32)cc1", "note": "(stereo not drawn)", "Potency": "18.4 µM (active)"}
{"molecule": "O=S(=O)(NC1CCCCC1N1CCC(O)CC1)c1ccc(Cl)cc1", "note": "(stereo not drawn)", "Potency": "inactive"}
{"molecule": "CCc1nnc(NS(=O)(=O)c2ccc(NS(=O)(=O)c3ccccc3)cc2)s1", "Potency": "inactive"}
{"molecule": "CCOC(=O)N1CCN(S(=O)(=O)c2ccc(-n3cnnn3)cc2)CC1", "Potency": "inactive"}
{"molecule": "COc1ccc(C(=O)N2CCN(c3ccc(C(C)=O)cc3F)CC2)cc1S(=O)(=O)NC1CC1", "Potency": "inactive"}
{"molecule": "N#C/C(=C\\c1ccc(O)c(O)c1)C(N)=O", "Potency": "inactive"}
{"molecule": "O=C(Cn1ncn2nc(-c3cccs3)cc2c1=O)NCc1cccc(Br)c1", "Potency": "inactive"}
{"molecule": "CN(CC(=O)Nc1ccc(F)cc1)CC(=O)N1CCCCC1", "Potency": "inactive"}
{"molecule": "CCCC1C(=O)N2C(N(C)C)=Nc3ccc(C)cc3N2C1=O", "note": "(stereo not drawn)", "Potency": "inactive"}
{"molecule": "CC1CCCCC1NC(=O)Cn1c(=O)cnc2ccccc21", "note": "(stereo not drawn)", "Potency": "inactive"}
{"molecule": "CCn1c(SCC(=O)NC2CCCC2)nnc1-c1ccoc1C", "Potency": "inactive"}
{"molecule": "Cc1ccc(C(=O)Cn2cccn2)cc1", "Potency": "inactive"}
{"molecule": "CCCn1nc(C(=O)NNC(=O)CSCC(=O)Nc2cc(C)on2)c2ccccc2c1=O", "Potency": "inactive"}
{"molecule": "COc1ccc2c(c1)CCc1cnc(-n3ncc(C(=O)NCCN4CCOCC4)c3C)nc1-2", "Potency": "inactive"}
{"molecule": "CC1CN(C(=O)c2cc(COc3c(F)cccc3F)on2)CCN1C", "note": "(stereo not drawn)", "Potency": "inactive"}
{"molecule": "Cc1ccc(CNC(=O)COC(=O)C2CCC2)cc1", "Potency": "inactive"}
{"molecule": "Cc1cc(Nc2ccc(C)c(C)c2)n2ncnc2n1", "Potency": "inactive"}
{"molecule": "CCCCNC(=O)C[C@@H]1C[C@@]2(C(=O)OCC)CCC=C2N(Cc2cccc3ccccc23)C1=O", "Potency": "16.4 µM (active)"}
{"molecule": "O=C(COC(=O)c1c(Cl)cccc1Cl)Nc1cccc(S(=O)(=O)NC2=NCCCCC2)c1", "Potency": "inactive"}
{"molecule": "c1ccc(-c2cn3c(n2)CCc2ccc4cccnc4c2-3)cc1", "Potency": "13 µM (active)"}
{"molecule": "Cc1cc(/C=C2/SC(=O)N(CC(=O)N3CCCC3)C2=O)c(C)n1C", "Potency": "inactive"}
{"molecule": "COc1ccc(Cl)cc1C=CC=NNC(=O)c1ccncc1", "Potency": "inactive"}
{"molecule": "O=C(CSc1cn(CC(=O)N2CCOCC2)c2ccccc12)Nc1ccccc1", "Potency": "inactive"}
{"molecule": "CC(Nc1nc(N2CCCC2)nc2ccccc12)c1ccccc1", "note": "(stereo not drawn)", "Potency": "23.1 µM (active)"}
{"molecule": "CCNS(=O)(=O)c1ccc(NC(=O)CSc2nc(-c3ccco3)cc(C(F)(F)F)n2)cc1", "Potency": "7.31 µM (active)"}
{"molecule": "CCc1nc2ccc(C(=O)N3CCN(c4cccc(Cl)c4)CC3)cc2nc1CC", "Potency": "inactive"}
{"molecule": "CCc1ccc(N2CC(C(=O)Nc3ccc(S(=O)(=O)Nc4nccs4)cc3)CC2=O)cc1", "note": "(stereo not drawn)", "Potency": "inactive"}
{"molecule": "Cc1cccc(N2CCN(C(=O)CCn3c(=O)c4cccn4c4cccnc43)CC2C)c1", "note": "(stereo not drawn)", "Potency": "3.66 µM (active)"}
{"molecule": "CCOC(=O)C1=C(CN2CCc3ccccc32)NC(=O)NC1c1cccc([N+](=O)[O-])c1", "note": "(stereo not drawn)", "Potency": "14.1 µM (active)"}
{"molecule": "COc1ccc(NC(=O)CSc2nnc(Cc3ccccc3)c(=O)n2N)cc1", "Potency": "inactive"}
{"molecule": "Cc1cc(NC(=O)c2ccc(F)cc2)ccc1NC(=O)c1ccco1", "Potency": "inactive"}
{"molecule": "CN(C(=O)CN1C(=O)S/C(=C\\c2ccccc2F)C1=O)C1CCS(=O)(=O)C1", "note": "(stereo not drawn)", "Potency": "inactive"}
{"molecule": "Cn1c(=O)c2c(nc(N3CCOCC3)n2CCNC2=NCCC2)n(C)c1=O", "Potency": "inactive"}
{"molecule": "O=C(O)Cc1sc(-c2ccccc2)nc1-c1cccs1", "Potency": "inactive"}
{"molecule": "COc1ccc(/C=C/c2c(-c3cccc(C)c3)oc3ccc(-c4ccc5c(c4)OCO5)cc23)cc1", "Potency": "inactive"}
{"molecule": "CCOC(=O)C1CCN(CCC(=O)Nc2cccc(C)c2)CC1", "Potency": "inactive"}
{"molecule": "Cc1c(CCOC(=O)CC23CC4CC(CC(C)(C4)C2)C3)sc[n+]1Cc1ccc([N+](=O)[O-])cc1", "Potency": "18.4 µM (active)"}
{"molecule": "O=C(CN(C(=O)c1csnn1)c1ccc(Br)cc1)NC1CCCC1", "Potency": "inactive"}
{"molecule": "C=C(Br)Cn1c(CCCC)nc2ccccc21", "Potency": "18.4 µM (active)"}
{"molecule": "CC(C)Oc1ccc(/C=C(\\NC(=O)/C=C/c2ccco2)C(=O)NCCc2nc3ccccc3[nH]2)cc1", "Potency": "18.4 µM (active)"}
{"molecule": "C=CC1C(OC2OC(CO)C(O)C(O)C2O)OC=C(C(=O)OC)C1CC1CC(=O)CC(CC(=O)CCc2ccc(O)cc2)O1", "note": "(stereo not drawn)", "Potency": "inactive"}
{"molecule": "O=C(NCCN1CCCC(O)C1)c1cc(COc2c(F)cccc2F)on1", "note": "(stereo not drawn)", "Potency": "inactive"}
{"molecule": "CCOC(=O)[C@]12CCC=C1N(Cc1ccco1)C(=O)[C@H](CC(=O)N1CCSCC1)C2", "Potency": "inactive"}
{"molecule": "COC(=O)c1ccc(COC(=O)C2CCN(S(=O)(=O)c3c(Cl)cccc3Cl)CC2)o1", "Potency": "inactive"}
{"molecule": "Cc1nnc(NC(=O)/C=C/c2ccco2)s1", "Potency": "inactive"}
{"molecule": "Nc1ncc(S(=O)(=O)Nc2ccc(OC(F)(F)F)cc2)cn1", "Potency": "inactive"}
{"molecule": "CCCCC(=O)Nc1nnc(S(=O)(=O)N(C)Cc2ccco2)s1", "Potency": "inactive"}
{"molecule": "CCCCN1CC(CO)Oc2cccc(F)c2S1(=O)=O", "note": "(stereo not drawn)", "Potency": "inactive"}
{"molecule": "COC(=O)c1cccc(N(CC(=O)NCC2CCCO2)C(=O)CCC(=O)Nc2cc(C)on2)c1", "note": "(stereo not drawn)", "Potency": "inactive"}
{"molecule": "O=c1c(=O)n(Cc2c(F)cccc2Cl)ccn1Cc1ccccc1", "Potency": "inactive"}
{"molecule": "Cc1cccc(C)c1NC(=O)CNC(=O)C1CCCC1", "Potency": "inactive"}
{"molecule": "CCCCn1c(N)c(N(CC)C(=O)c2ccccc2C(F)(F)F)c(=O)[nH]c1=O", "Potency": "inactive"}
{"molecule": "CCc1noc(C)c1C(=O)NCCN1Cc2cc(OC)ccc2OC(CC)C1", "note": "(stereo not drawn)", "activity change, negative = growth inhibition": "-8.71% [at 9.04 µM]"}
{"molecule": "COc1ccc(OCC(=O)NNC(=O)c2cccc(C)c2)cc1", "Potency": "inactive"}
{"molecule": "CCN(CC)c1ccc(C(=O)N/N=C/c2ccc(N3CCOCC3)cc2)cc1", "Potency": "inactive"}
{"molecule": "CC(C)(C)NC(=O)Cn1cnc2cc([N+](=O)[O-])ccc2c1=O", "Potency": "inactive"}
{"molecule": "COc1cccc(/C=C2\\C=C(c3ccc(C)cc3)OC2=O)c1OC(C)=O", "Potency": "inactive"}
{"molecule": "CC(=NCc1ccco1)C1=C(O)c2ccccc2C1=O", "Potency": "inactive"}
{"molecule": "CCn1c(SCC(=O)N(C)C2CCS(=O)(=O)C2)nnc1-c1cccs1", "note": "(stereo not drawn)", "Potency": "inactive"}
{"molecule": "O=C1CCCCC1C(=O)c1ccccc1", "note": "(stereo not drawn)", "Potency": "inactive"}
{"molecule": "CCCOc1ccc(C(=O)NCCc2ccccc2)cc1", "Potency": "inactive"}
{"molecule": "Cc1cc(C)c2oc(C(=O)Nc3ccc(S(=O)(=O)N4CCCCCC4)cc3)cc(=O)c2c1", "Potency": "inactive"}
{"molecule": "O=C(Nc1ccc(O)cc1)c1ccc(NC(=O)c2ccco2)cc1", "Potency": "inactive"}
{"molecule": "CCOC(=O)C1(Cc2ccccc2C)CCCN(S(C)(=O)=O)C1", "note": "(stereo not drawn)", "Potency": "inactive"}
{"molecule": "COc1cccc(/C=C/C(=O)Nc2ccc3c(c2)OCCO3)c1", "Potency": "inactive"}
{"molecule": "CC1CCN(C(=O)/C(=C\\c2ccccc2)NC(=O)c2ccccc2)CC1", "Potency": "inactive"}
{"molecule": "O=C(/C=C/c1ccc(F)cc1)Nc1cccc(S(=O)(=O)Nc2cccc(C(F)(F)F)c2)c1", "Potency": "14.6 µM (active)"}
{"molecule": "CCOc1ccc(-c2n[nH]c(C)c2-c2ccccn2)c(O)c1", "Potency": "inactive"}
{"molecule": "COc1ccc2cc(S(=O)(=O)Nc3ccccn3)ccc2c1", "Potency": "inactive"}
{"molecule": "CCOc1ccc(NC(=O)CN(C)C(=O)CCSc2ccc(F)cc2)cc1OCC", "Potency": "inactive"}
{"molecule": "O=S(=O)(NCC(c1ccco1)N1CCOCC1)c1cc(F)ccc1F", "note": "(stereo not drawn)", "Potency": "inactive"}
{"molecule": "N=c1n(CCc2ccccc2)c2ccccc2n1Cc1ccccc1F", "Potency": "7.31 µM (active)"}
{"molecule": "Cc1ccc(-c2nn(CC(C)(C)C)c3ncnc(N)c23)cc1", "Potency": "6.68 µM (active)"}
{"molecule": "CCCCc1cc2c(s1)CCCC/C2=N/O", "Potency": "inactive"}
{"molecule": "Cc1cc(C(=O)Nc2ccccc2N2CCOCC2)c2ccccc2n1", "Potency": "inactive"}
{"molecule": "CCC(C)NC(=O)Cn1c(=O)n(-c2ccc(Cl)cc2)c(=O)c2c3c(sc21)CCCC3", "note": "(stereo not drawn)", "Potency": "inactive"}
{"molecule": "COc1ccc(C(C#N)Nc2ccc(C)cc2)cc1", "note": "(stereo not drawn)", "Potency": "inactive"}
{"molecule": "O=C(CCN1C(=O)[C@@H]2Cc3ccccc3CN2C1=O)NCCc1ccccc1", "Potency": "inactive"}
{"molecule": "COc1cc(S(=O)(=O)Nc2ncn[nH]2)ccc1Cl", "Potency": "inactive"}
{"molecule": "Cc1cccc(N(C(=O)c2sc(C)nc2C)C(C(=O)NCC2CCCO2)c2ccccc2)c1", "note": "(stereo not drawn)", "Potency": "inactive"}
{"molecule": "O=C(NCC(=O)N1CCN(c2ccccc2F)CC1)c1cccs1", "Potency": "inactive"}
{"molecule": "COc1ccc(Cl)cc1NC(=O)CSc1nc(-c2cccs2)cc(C(F)(F)F)n1", "Potency": "23.1 µM (active)"}
